Pf Dd2 inh: Plasmodium falciparum Dd2 growth inhibition. 120,000 compounds, 4.3% hits. AID 1347417. Potency, µM (doses to about 28.9 µM), inactives show top-dose activity, negative = inhibition, usual class: inhibitors. P. falciparum Dd2 growth, SYBR Green, 72 h; active = well fitted inhibition curve with a large enough effect;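 note: plate controls were DMSO vehicle for no effect and reference drug for full effect; nearly all actives have a fitted effect of over 65% in size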
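Infected erythrocytes (Dd2, 0.3% parasitemia, 2.5% hematocrit final) are added to compound in RPMI-1640/Albumax II medium, grown 72 h at 37C in low oxygen, then lysed with saponin/Triton-X containing SYBR Green and read by fluorescence.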
* = called active by the depositor; i = inactive; [ ] = another dose, or the depositor's remark. This excerpt belongs to a sample that is enriched for hits. Potency is the fitted concentration of half-maximal effect.

SMILES	Pf Dd2 inh
COc1ccc2cc1Nc1ccc(cc1)C[C@H](NCc1ccncc1)C(=O)N(C)[C@H](C(=O)NCc1ccc(OC(F)(F)F)cc1)C2	-20.3%
COCCCNC(=O)Cn1cnc2sc(C)c(S(=O)(=O)N3CCN(c4ccccc4OC)CC3)c2c1=O	-12.6%
CCOc1ccc(-c2cccc(NS(=O)(=O)c3ccc(F)cc3F)c2)nn1	59.4%[0.594 µM]
O=C(NC1CCS(=O)(=O)C1)c1cc2c(s1)CN(C1CCCC1)C2 (stereo not drawn)	i
CNC(=O)Cn1nc(C(=O)N2CCCC(CO)(CC3CC3)C2)cc1C (stereo not drawn)	1.0%
CCN1CCN(CCCNC(=O)c2cc3c(=O)n(C)c4ccccc4c3s2)CC1	3.16µM*
CNC(=O)[C@@H](C1CC1)N1CCC[C@H]1C(=O)NCc1ccccn1	19.3%[44.1 µM]
Cn1c(CN2C[C@H](O)C[C@H]2c2nc(-c3ccc(OC(F)(F)F)cc3)no2)nc2ccccc21	i
CN1C(=O)CCC2(CNC(=O)c3ccccc3)CCC=C12 (stereo not drawn)	10.7%
CCOC(=O)c1cc(S(=O)(=O)NCc2ccc(F)cc2)[nH]n1	i
O=C(N[C@H]1CO[C@H]2[C@@H]1OC[C@@H]2n1cc(-c2ccccn2)nn1)c1ccc(C(F)(F)F)cc1	1.4%
Cc1ccc(NC(=O)N(C)CC2CCOC2)c(Cl)c1 (stereo not drawn)	i[5.79 µM]
C#CCNC(=O)C[C@@H]1c2nc(NC(=O)C(C)(C)C)sc2C[C@@H]2[C@](C)(CO)[C@H](O)CC[C@]21C	i
CCCOc1ccc(CNC(=O)CN2CC3CC(C2)[C@H]2CCCC(=O)N2C3)cc1 (stereo partly drawn)	-24.4%
Cc1cc(NC(=O)Nc2nnc(N(C)C3CCCCC3)s2)ccc1Br	-23.5%[5.79 µM]
O=C(CC1CCCCN(Cc2ccccc2)C1=O)N1CCN(c2ccc(F)cc2)CC1 (stereo not drawn)	11.2µM*
O=C1Nc2ccccc2C12CCN(Cc1ccsc1)CC2	13.2%[44.1 µM]
CC(=O)Nc1ccc(CNC2(Cc3cc(CN4CCOCC4)on3)COC2)cc1	2.7%[44.1 µM]
CO[C@H]1C(=O)N(C(C)C)[C@H]1C1CCN(Cc2cccc(C#N)c2)CC1	10µM*
O=C(NCc1ccc(F)cc1Cl)C1CCN(c2cnc3nccnc3c2)CC1	i
Cc1cc(Cl)ccc1OCCN1CCN(CC2(O)CCCNC2)CC1 (stereo not drawn)	8.91µM*
COc1ccc(C(=O)N2CCCC(Cc3nc(C4CCOCC4)no3)C2)cc1OC (stereo not drawn)	-6.8%
COCC1CN(S(=O)(=O)c2cccc(C)c2)CC12CCOCC2 (stereo not drawn)	-0.3%
CCC1CCCCN1CCCNC(=O)c1ccc2c(c1)sc1nc(-c3ccc(F)cc3)cn12 (stereo not drawn)	1µM*
O=C1CCN(C(=O)[C@@H]2CCCN2C(=O)NCCc2ccccc2)CCCCCCN1	-13.1%
SMILES	Pf Dd2 inh
Cc1ccc(CN(Cc2ccco2)C(=O)COc2ccc(Cl)cc2Cl)cc1	-23.1%
CC1CCN(CCCNC(=O)CN2C(=O)CSc3ccc(S(=O)(=O)N4CCC(C)CC4)cc32)CC1	8.91µM*
O=C1CCCCC(C(=O)O)N1 (stereo not drawn)	9.0%
CC(=O)N1CCc2c(sc3c2c(=O)n(-c2ccccc2C)c(=O)n3CC(=O)c2ccccc2)C1	-3.7%
CCN(C(=O)CSc1nc(-c2ccc(C(C)C)cc2)no1)c1ccccc1	1.12µM*
COc1ccccc1CNC(=O)c1ccc(Cn2c(SCc3ccccc3)nc3cccnc32)cc1	8.91µM*
COc1ccc2c(c1)c(=O)c(C(=O)c1ccc(C)cc1)cn2Cc1ccccc1F	12.6µM*
O=C(c1nc(-c2ccc(Cl)nc2)c2cnccn12)N1CCOCC1	5.0%
Cc1noc(C)c1C(=O)N1Cc2ccccc2CC2(CCCN(C)C2)C1 (stereo not drawn)	-27.5%
O=C(Nc1ccc(F)cc1)N[C@H]1[C@H](O)[C@@H](N2CCCC2)[C@@H]2OC[C@H]1O2	i
O=C(NCc1nc(-c2ccncc2)n[nH]1)[C@H]1CCC[C@H](O)C1	-2.3%
O=C1NC(=NC2CCCC2)C2(CCN(CC3CC3)CC2)N1c1cc(F)cc(F)c1	-8.1%
CCN1c2cc(C(=O)Nc3ccc(OC)cc3)ccc2C(=O)N2CCCCCC21 (stereo not drawn)	i
O=C(c1ccc(Cl)cc1)N1CC2(CCCN2Cc2cccnc2)Cc2ccccc21 (stereo not drawn)	10µM*
CCn1cc(S(=O)(=O)c2cccc(C)c2)c(=O)c2cc(F)c(N3CCCC(C)C3)cc21 (stereo not drawn)	76.6%
CN1C(=O)C(CC(=O)N(C)C2CCNCC2)(Cc2ccccc2)c2ccccc21 (stereo not drawn)	-21.6%
COc1ccc(OC)c(CCNC(=O)c2cnn(-c3ccc(C)cc3C)c2C2CCN(C(=O)OC(C)(C)C)CC2)c1	-12.3%
CN(C)C1(Cc2cc(-c3ccc(F)cc3)on2)COC1	13.9%[44.1 µM]
COC(=O)c1ccc(Cn2c(SCc3ccccc3F)nc3ccncc32)cc1	-16.8%
COc1ccc(OC)c(NCc2cccn2-c2nnc(N3CCC(C)CC3)s2)c1	-11.4%
CC1CCC(NC(=O)CN2C(=O)NC3(CCC(C)CC3)C2=O)CC1 (stereo not drawn)	-8.0%
